# Test results from the supplement of paper PMC12819154, “High-throughput peptide-centric local stability assay extends protein–ligand identification to membrane proteins, tissues and bacteria” (Nature Structural & Molecular Biology, 2025).
# Compound: Nc1ncnc2c1ncn2[C@@H]1O[C@H](COP(=O)(O)OP(=O)(O)OP(=O)(O)O)[C@@H](O)[C@H]1O [adenosine 5'-triphosphate]
# Experiment: log2 fold change of tryptic peptide abundance, ligand vs vehicle (limited proteolysis) (log2 ratio); higher = more trypsin-susceptible (destabilized)
# Conditions: ligand concentration: 5 mM; sample: E. coli desalted lysate; replicate design: treated before aliquoting
# Method: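 HT-PELSA: desalted E. coli K-12 BW25113 lysate (with 12 mM MgCl2) incubated with 5 mM ATP (pH 7) or water for 30 min at 25 C, then a 4 min trypsin pulse at 22 C. Peptides were quantified by DIA-MS (4 replicates). Value is the peptide log2 fold change (treated/control); negative = stabilized. Scale: negative = ligand-stabilized region.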
# 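Further: lysate desalted by size exclusion to strip endogenous ATP, peptide intensities built from DIA-NN precursor signals, and peptides missing any value discarded before comparison.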
row,Target,log2 fold change
1,"UniProt P37675 (peptide sequence: IVDLPMKLVGHK, peptide start residue: 78)",0.735
2,"UniProt P33343 (peptide sequence: LSLITNDKITGNDK, peptide start residue: 95)",-0.561
3,"UniProt P39452 (peptide sequence: IIDTYAEATR, peptide start residue: 646)",-1.19
4,"UniProt P32684 (peptide sequence: ITLVQGLNR, peptide start residue: 179)",0.498
5,"UniProt P37744 (peptide sequence: KGFIDVEQVRK, peptide start residue: 261)",-0.836
6,"UniProt P37774 (peptide sequence: TMVIVTHEMSFAR, peptide start residue: 196)",1.7
7,"UniProt P39353 (peptide sequence: EGVIGEILSCHTKR, peptide start residue: 135)",-0.665
8,"UniProt P06612 (peptide sequence: ADHIYLATDLDREGEAIAWHLR, peptide start residue: 103)",-1.02
9,"UniProt P77399 (peptide sequence: TQGNYPATER, peptide start residue: 240)",-0.418
10,"UniProt P23883 (peptide sequence: ALSLAIENR, peptide start residue: 13)",-2.59
11,"UniProt P76502 (peptide sequence: VLVSPFLR, peptide start residue: 48)",0.397
12,"UniProt P77307 (peptide sequence: HQLVVTQLK, peptide start residue: 249)",-0.533
13,"UniProt Q46906 (peptide sequence: AEGFFCIHR, peptide start residue: 99)",-0.839
14,"UniProt P0AG16 (peptide sequence: TFIMPGQQLR, peptide start residue: 334)",-0.26
15,"UniProt P09169 (peptide sequence: MPYIGLTGSYR, peptide start residue: 198)",1.26
16,"UniProt P33371 (peptide sequence: ICPELQNASR, peptide start residue: 49)",0.883
17,"UniProt P12282 (peptide sequence: QTLHSDATVGQPK, peptide start residue: 74)",-1.54
18,"UniProt P08201 (peptide sequence: LIVSEDNK, peptide start residue: 359)",1.35
19,"UniProt P37903 (peptide sequence: VHVHVEEGSPKDR, peptide start residue: 86)",-1.8

row,Target,log2 fold change
1,"UniProt P16525 (peptide sequence: TTFEHIVTVESELPTAAR, peptide start residue: 122)",0.318
2,"UniProt P07013 (peptide sequence: LVLSGTVCR, peptide start residue: 5)",-0.606
3,"UniProt P04994 (peptide sequence: TGAALHDILHVLK, peptide start residue: 149)",0.643
4,"UniProt P0ACN7 (peptide sequence: LMDCELIIR, peptide start residue: 326)",1.5
5,"UniProt P07014 (peptide sequence: IVIRPLPGLPVIR, peptide start residue: 89)",0.248
6,"UniProt P0ACL0 (peptide sequence: IILAGGELR, peptide start residue: 137)",-0.596
7,"UniProt P11868 (peptide sequence: AWHEGHER, peptide start residue: 285)",-1.02
8,"UniProt P0AEE1 (peptide sequence: AIELKGHK, peptide start residue: 121)",0.899
9,"UniProt P00959 (peptide sequence: HTIMVANLAPRK, peptide start residue: 630)",-0.728
10,"UniProt P33919 (peptide sequence: LLGLTATPFR, peptide start residue: 146)",-1.8
11,"UniProt P76938 (peptide sequence: RVHAQVMDYLTNGIPERPAR, peptide start residue: 137)",0.412
12,"UniProt P11557 (peptide sequence: AVSTLPADVQAK, peptide start residue: 402)",0.435
13,"UniProt P33570 (peptide sequence: AGKEEAHGAPLGEEEVALAR, peptide start residue: 254)",-0.289
14,"UniProt P00893 (peptide sequence: HSQSYMQSLPDFVR, peptide start residue: 493)",0.316
15,"UniProt P77364 (peptide sequence: IDSQTAGGKAPLGVASVAK, peptide start residue: 295)",-0.814
16,"UniProt P37182 (peptide sequence: ESGVEAIPR, peptide start residue: 151)",0.522
17,"UniProt P09030 (peptide sequence: CSFLPEER, peptide start residue: 177)",-1.54
18,"UniProt P52108 (peptide sequence: KKLLDNAAEPYR, peptide start residue: 211)",0.266
